In the library only some 7.6% were active in any assay of this set; here they are far more common.
p53 reactivation: mutant p53 re-activation in reporter cells | H1299 p53-A138V BP100-luciferase reporter, luminescence, 24 h | Potency, µM (doses to about 92.2 µM), inactives show top-dose activity change, positive = activation, most hits filed as activators | actives 0.063% (n = 320,000) | AID 504706; also: potency is read from the fitted curve at half-maximal effect; % of control where 0% means no effect; nearly all actives have a fitted effect of over 45% in size
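H1299 (p53-null), stable ts p53-A138V + BP100-Luc; 1000 cells/well, Opti-MEM/10% FBS; cpd 4 pt, 1:5; 24 h, 37 deg C, 5% CO2; detection reagent 10 min RT; luminescence.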
RORg inh: blocks mouse ROR gamma transcriptional activity. Drosophila S2 Gal4-RORgamma UAS-luciferase reporter, 20 h. Potency, µM (highest dose often 53.6 µM), without a hit: at the top dose activity change, negative = inhibition, most hits filed as inhibitors. actives 5.4% (n = 310,000). AID 2551; also: potency is read from the fitted curve at half-maximal effect; % is scaled to controls: 0 for no effect and ±100 for the full control effect; nearly all actives have a fitted effect of over 60% in size
Target sequence (P51450 whole entry, looked up, the tested form may be a part): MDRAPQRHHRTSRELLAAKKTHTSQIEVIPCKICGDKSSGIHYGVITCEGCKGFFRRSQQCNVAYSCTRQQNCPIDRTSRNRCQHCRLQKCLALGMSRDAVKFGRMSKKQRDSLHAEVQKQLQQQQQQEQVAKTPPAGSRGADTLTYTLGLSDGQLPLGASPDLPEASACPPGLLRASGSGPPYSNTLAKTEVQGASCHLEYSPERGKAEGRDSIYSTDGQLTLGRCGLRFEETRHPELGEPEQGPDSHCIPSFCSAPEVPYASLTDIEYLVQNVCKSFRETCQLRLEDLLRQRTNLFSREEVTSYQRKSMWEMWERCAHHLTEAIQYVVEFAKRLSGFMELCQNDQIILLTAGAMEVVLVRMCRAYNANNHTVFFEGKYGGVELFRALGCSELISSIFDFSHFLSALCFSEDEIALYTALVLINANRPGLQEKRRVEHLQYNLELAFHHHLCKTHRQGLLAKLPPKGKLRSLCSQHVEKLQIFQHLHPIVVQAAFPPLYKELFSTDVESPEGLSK
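Luciferase reporter read in Schneider cells carrying Gal4-RORγ (mouse) and UAS-Photinus luciferase; cells given compound 1 h before 700 uM copper sulfate induction, then incubated 20 h at ambient temperature.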
Giardia killer: kills Giardia lamblia; Giardia lamblia trophozoite viability; activity change, % at 7.66 µM, hits read low; actives 0.15% (n = 340,000); AID 540267; in the data active = activity change below about -80%; inconclusive = between about -30% and that limit;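 also: parasites exposed to compound for two days anaerobically before the ATP read; % is scaled to controls: 0 for no effect and ±100 for the full control effect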
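ATP-content bioluminescence gauges trophozoite survival. Cells (100/well) receive compound and incubate anaerobically for 48 hrs at 37 deg C; detection reagent follows for 15-30 min at room temperature.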
ELG1 repair inh: ELG1-dependent DNA repair inhibition; actives 2.3% (n = 330,000); AID 504467; Potency, µM (top dose mostly 46.1 µM), for the others: at the top dose activity change, negative = inhibition, most hits filed as inhibitors; HEK293T ELG1-luciferase reporter, luminescence, 16 h; DNA damage induced by 5-fluorouridine; also: potency is read from the fitted curve at half-maximal effect; % is scaled to controls: 0 for no effect and ±100 for the full control effect; nearly all actives have a fitted effect of over 55% in size
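DMSO vehicle served as the neutral condition. Each well held 2,000 cells given 5-fluorouridine plus compound; after 16 hr at 37 °C/5% CO2, ONE-Glo was added and luciferase measured 30 min later.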
BRCA1 expr up: activators of BRCA1 expression; MCF7-BRCA1-FFLuc reporter, luminescence, 48 h; response scale: scaled: vehicle 0%, 10 µM genistein 100%; Potency, µM (doses to about 46.1 µM), for the others: at the highest dose activation, actives largely listed as activators; actives 1.1% (n = 380,000); AID 624202; also: potency is read from the fitted curve at half-maximal effect; nearly all actives have a fitted effect of over 80% in size
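Compounds are tested at multiple concentrations on MCF7 BRCA1-luciferase reporter cells seeded at 2000 per well; after 48 h, a single luminescence end-point is taken and curves fitted to the normalized data.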
VP16 counter: inhibits Gal4-VP16 luciferase reporter, ROR gamma counter-screen; Drosophila S2 Gal4-VP16 UAS-luciferase, luminescence, 20 h; actives 3.5% (n = 310,000); AID 2546; Potency, µM (series often up to 53.6 µM), inactives show at the highest dose activity, negative = inhibition, actives largely listed as inhibitors;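 also: Gal4-VP16 expression switched on by copper sulfate through the metallothionein promoter; potency is read from the fitted curve at half-maximal effect; % is scaled to controls: 0 for no effect and ±100 for the full control effect; nearly all actives have a fitted effect of over 50% in size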
An asterisk follows results filed as active; ? = inconclusive; · = not tested or not shown; [ ] = dose if it differs, or a comment. Unless noted, calls follow the shape of the dose curve; as a rule, active = well fitted curve in the direction sought with a large enough effect; inconclusive = small, poorly fitted or top-dose-only effect, or another doubt; inactive = no such curve, though single readings can be large; an effect the other way counts as inactive or inconclusive.

SMILES	p53 reactivation	RORg inh	Giardia killer	ELG1 repair inh	BRCA1 expr up	VP16 counter
CCOc1ccc(OCCC(=O)OCC(=O)NCc2ccc(Cl)cc2)cc1	7%	·	-17	?	-9%	·
O=C(Nc1nccs1)c1ccc(CSc2nnnn2-c2ccccc2)cc1	1%	?	6	23µM*	18%	14µM*
COc1cccc(CNn2c(-c3cccc(C)c3)nc3ccccc3c2=O)c1	-9%	-19%	-2	21µM*	-14%	13%
O=[N+]([O-])c1cc(Cl)c(O)c2ncccc12	?	0.71µM*	0	?	-88%	1.3µM*
CCCOC(=O)c1ccc(NC(=O)CCC(=O)OCC)cc1	16%	-5%[10 µM]	-12	?	36%	7%
Cc1n[nH]c(=S)n1/N=C/c1ccccc1	-12%	?	-1	?	-5%	?
C/C(=N/NC(=O)c1ccoc1C)c1ccc(NC(=O)C2CCCC2)cc1	?	?	2	?	5.6µM*	-11%
COc1ccc(N2CC(O)=C(c3nc(-c4ccc(F)cc4)cs3)C2=N)cc1OC	-2%	?	10	13µM*	-47%	1%
COc1ccc(-c2cc3ccc(OCC(C)=O)cc3oc2=O)cc1OC	?	1%	-9	?	10µM*	-15%
COc1ccc(/C=N\NC(=O)c2ccc(F)cc2)cc1COc1cc(F)ccc1[N+](=O)[O-]	-5%	?	-7	21µM*	-42%	?
Cc1ccc(NC(=O)c2nc[nH]c2C(=O)N2CCc3ccccc3C2)cc1	9%	·	-4	-12%	0%	·
Cc1cccc(-c2n[nH]c(=S)n2/N=C/c2ccc(C)o2)c1	1%	?	14	-1%	0%	11µM*
C/C(=N\OCc1nc2ccccc2c(=O)n1/N=C/c1cc([N+](=O)[O-])ccc1O)c1ccccc1	?	10µM*	25	?	-19%	?
CC(=O)N1CCN(C(=S)NC(=O)c2ccc(F)cc2)CC1	5%	·	-5	8%	1%	·
Cc1cnc(C(=O)Nc2nnc(C)s2)cn1	2%	?	-8	?	6%	11%
Cc1cc(C)cc(NC(=S)N=Nc2c(O)n(C)c3ccc(S(=O)(=O)N4CCOCC4)cc23)c1	3%	?	22	?	-43%	-90%
Cc1ccc(CNC(=O)c2ccccc2SCC(=O)NCC2CCCCC2)cc1	3%	41%	-10	?	0%	7%
Cc1ccc(S(=O)(=O)N2CCOC2CNC(=O)C(=O)NCCc2c[nH]c3ccccc23)cc1 (stereo not given)	-4%	40%	6	?	-53%	-7%
CC(/C=N/NC(=O)c1cccc(F)c1)=C\c1ccccc1	5%	-31%	-5	?	?	-18%
CCN(CC)S(=O)(=O)c1cc(NC(=O)C(C)N2CCN(c3ccccn3)CC2)ccc1C (stereo not given)	3%	21%	-15	21µM*	-25%	2%
COc1ccccc1NC(=O)COc1cccnc1[N+](=O)[O-]	7%	·	?	0%	19%	·
CC(C)CCn1c(O)c(N=Nc2ccccn2)c2ccccc21	-6%	14µM*	7	?	-62%	11µM*
CN(Cc1cc([N+](=O)[O-])c2cccnc2c1O)C1CCCCC1	2%	4µM*	·	20%	·	?
CC(C)(C)OC(=O)CNC(=O)c1[nH]cnc1C(=O)N[C@@H](CCCCNC(=O)OC(C)(C)C)C(=O)OC(C)(C)C	-6%	?	?	?	-34%	?
Cc1ccccc1NC(=O)c1cccc(N2C(=O)C3CCCCC3C2=O)c1 (stereo not given)	3%	48%	5	5%	7%	11%
SMILES	p53 reactivation	RORg inh	Giardia killer	ELG1 repair inh	BRCA1 expr up	VP16 counter
CC(=O)c1ccc(N=Nc2ccc(C)cc2)cc1	11%	10µM*	-2	?	20%	?
CC1CCc2sc(C(=O)NNC(=O)c3ccncc3)cc2C1 (stereo not given)	2%	·	-9	?	1%	·
COc1nc(N/N=C/c2ccc(-c3cccc([N+](=O)[O-])c3)o2)nc(N2CCOCC2)n1	11%	-8%	·	2.3µM*	·	-2%
O=C(O)c1ccc(NC(=S)NC(=O)c2ccc3ccccc3c2)cc1	30%	?	-29	?	?	-4%
CCOC(=O)CSc1nnc([C@H](Cc2ccccc2)NC(=O)OC(C)(C)C)o1	-12%	-7%	-2	-1%	21%	-3%
CCCc1[nH][nH]c(=O)c1C(c1ccccc1)C(C#N)C#N (stereo not given)	4%	-22%	2	17%	-5%	9%
CN(CC(=O)Oc1ccc(-c2nnco2)cc1)S(=O)(=O)c1ccc(F)cc1	-5%	·	-9	10%	-12%	·
CC1CCC(NC(=O)N(CCCl)N=O)CC1 (stereo not given)	·	12%	1	·	5µM*	7%
Cc1c(C(=O)OCC(=O)N2CCCC(C)C2)oc2ccccc12 (stereo not given)	8%	·	3	?	10µM*	·
CC(C)(C)OC(=O)N1Cc2cc3ccccc3nc2C1	·	·	·	·	75%	·
Nn1c(SCc2ccc(F)cc2)nnc1-c1ccccn1	13%	7%	-9	?	0%	-7%
C(=C\c1ccccc1)/CN1CCN(C(c2cccs2)c2nnnn2-c2ccc3c(c2)OCCO3)CC1 (stereo not given)	·	·	·	·	-39%	·
Nc1cc2sc(-c3ccc(C(=O)O)cc3)nc2cc1Cl	?	10µM*	?	?	-28%	11µM*
Cc1cccn2c(=O)c3cc(C(=O)NCc4ccco4)c(=N)n(CCc4ccccc4)c3nc12	9%	-5%	15	0%	-10%	-10%
CCOC(=O)[C@]12CCC=C1N(Cc1cccc3ccccc13)C(=O)[C@H](CC(=O)NCCc1ccccc1OC)C2	·	·	·	·	-38%	·
COc1ccccc1NC(=S)NCc1ccco1	-7%	11%	2	1%	-13%	14%
COc1cc(N2Cc3ccccc3C2)ccc1C=O	8%	0.35µM*	-18	?	2%	0.4µM*
Cc1ccc2c(CC(=O)OCC(=O)N(CC(C)C)c3c(N)n(Cc4ccccc4)c(=O)[nH]c3=O)coc2c1	18%	·	-3	-3%	7%	·
Brc1cccc(/C=N/Nc2nc(N3CCCCC3)nc(N3CCCCC3)n2)c1	1%	-5%	·	10%	·	0%
O=[N+]([O-])c1cc(CN2CCN(c3ccccc3)CC2)c(O)c2ncccc12	11%	0.11µM*	5	4.6µM*	-63%	-87%
CCc1ccc(NC(=O)C/C(C)=N/NC(=O)COc2ccccc2C)cc1	-1%	-32%	?	17%	-3%	16%
COc1ccc2nc(-c3ccc(N)cc3)[nH]c2c1	-26%	7.9µM*	-10	?	-63%	10µM*

Screening results: PubChem BioAssay, National Center for Advancing Translational Sciences (NCATS)
